Assay results as given in PubChem BioAssay (NCI).
Compounds without any hit were thinned out: in the full panel of roughly 79,000, 15% have a hit. The source made the active and inactive calls. No stated cut-off is given here; in the data, active means growth inhibition above about 70%; inactive means the rest.

Columns and labels:
[1] = NCI Yeast Anticancer Drug Screen. Data for the rad50 strain (AID 155);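 further: 0% = growth of vehicle-only cultures of the same strain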; details: S. cerevisiae rad50 strain growth inhibition, stronger effect = higher value
In short: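 Inhibition values express reduced yeast growth in compound-treated cultures relative to vehicle-treated controls.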

[2] = NCI Yeast Anticancer Drug Screen. Data for the mec2-1 strain (AID 157); details: S. cerevisiae mec2-1 strain, stronger effect = higher value
In short: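 Cells of the genetically defined mec2-1 yeast strain are incubated with test compound. Inhibition of growth is calculated against vehicle-treated controls.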

[3] = NCI Yeast Anticancer Drug Screen. Data for the sgs1 mgt1 strain (AID 161);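 further: 0% = growth of cultures given vehicle only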; details: S. cerevisiae sgs1 mgt1 strain, stronger effect = higher value
In short: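 Test agents were incubated with a DNA-repair-mutant yeast strain. Growth was then read and compared against vehicle-treated controls.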

[4] = NCI Yeast Anticancer Drug Screen. Data for the cln2 rad14 strain (AID 165);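 further: 0% = growth equal to vehicle treated cultures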; details: S. cerevisiae cln2 rad14 strain, stronger effect = higher value
In short: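 The screen exposed genetically defined yeast (cln2 rad14) to test compounds and scored growth inhibition relative to vehicle-treated controls.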

[5] = NCI Yeast Anticancer Drug Screen. Data for the bub3 strain (AID 167); details: S. cerevisiae bub3 mutant strain, stronger effect = higher value
In short: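 Steps: expose the mutant yeast strain to compound; grow alongside vehicle-treated cultures; measure growth; express inhibition against the vehicle cultures.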

[6] = NCI Yeast Anticancer Drug Screen. Data for the mlh1 rad18 strain (AID 175); details: S. cerevisiae mlh1 rad18 strain growth inhibition, stronger effect = higher value
In short: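 Compound-treated yeast growth, normalised to vehicle controls. Strain bears defined DNA repair mutations.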

[7] = at 5.0 µM (retest, dose inferred, filed as 0.5)
[8] = at 50.0 µM (retest, dose inferred, filed as 5.0)

Measured: growth inhibition

O=C1C2C3CCC(O3)C2C(=O)N1c1cccc2ccccc12 (centres undefined)
inactive: [1]; [7] -1% | [1]; [8] -27% | [1]; at 50.0 µM -1.2% | [2]; [7] -5% | [2]; [8] -5% | [2]; at 50.0 µM 8.15% | [3]; [7] -3% | [3]; [8] 1% | [3]; at 50.0 µM 49% | [4]; [7] 0% | [4]; [8] 1% | [4]; at 50.0 µM -7.35% | [5]; [7] 0% | [5]; [8] 7% | [5]; at 50.0 µM -10.4% | [6]; [7] 0% | [6]; [8] 5% | [6]; at 50.0 µM 8.3%

CC1CCN(CCOC(=O)C(c2ccccc2)C2C=CCCC2)C1C (centres undefined)
active: [1]; at 50.0 µM 81.1% | [2]; [8] 71% | [3]; [8] 80% | [3]; at 50.0 µM 84.5% | [4]; at 50.0 µM 86.9% | [6]; [8] 78% | [6]; at 50.0 µM 77.5%
inactive: [1]; [7] 16% | [1]; [8] 59% | [2]; [7] 45% | [2]; at 50.0 µM 58.9% | [3]; [7] 53% | [4]; [7] 16% | [4]; [8] 53% | [5]; [7] 16% | [5]; [8] 50% | [5]; at 50.0 µM 62% | [6]; [7] 54%

OC(CBr)c1c(Br)ccc2ccccc12 (centres undefined)
inactive: [1]; [7] 3% | [1]; [8] 65% | [1]; at 50.0 µM 53.6% | [2]; [7] -6% | [2]; at 50.0 µM 5.75% | [3]; [7] 3% | [3]; at 50.0 µM 48% | [4]; [7] -3% | [4]; [8] 65% | [4]; at 50.0 µM 32.9% | [5]; [7] -1% | [5]; at 50.0 µM 20.4% | [6]; [7] 20%
active: [2]; [8] 82% | [3]; [8] 77% | [5]; [8] 77% | [6]; [8] 90% | [6]; at 50.0 µM 74.7%

NC(=Nc1ccccc1)SCc1ccc([N+](=O)[O-])cc1
inactive: [1]; [7] 47% | [1]; [8] 67% | [1]; at 50.0 µM 30.2% | [2]; [7] 51% | [2]; at 50.0 µM 43% | [3]; [7] 13% | [3]; at 50.0 µM 57.2% | [4]; [7] 52% | [4]; at 50.0 µM 16.8% | [5]; [7] 29% | [6]; [7] 43% | [6]; at 50.0 µM 19.4%
active: [2]; [8] 78% | [3]; [8] 71% | [4]; [8] 76% | [5]; [8] 76% | [5]; at 50.0 µM 70.5% | [6]; [8] 70%

CCCCCC/C=C1\CCC(CN2CCOCC2)C1=O (centres undefined)
active: [1]; [8] 96% | [1]; at 50.0 µM 81.7% | [2]; [8] 97% | [3]; [8] 96% | [3]; at 50.0 µM 79.7% | [4]; [8] 79% | [5]; [8] 98% | [5]; at 50.0 µM 82.5% | [6]; [8] 97% | [6]; at 50.0 µM 74.8%
inactive: [1]; [7] 53% | [2]; [7] 23% | [2]; at 50.0 µM 52% | [3]; [7] 16% | [4]; [7] 25% | [4]; at 50.0 µM 63% | [5]; [7] 48% | [6]; [7] 59%

Cc1cc(N/N=C(\c2ccccc2)c2ccccn2)nc2ccccc12
inactive: [1]; [7] 33% | [2]; [7] 10% | [3]; [7] 14% | [4]; [7] -7% | [4]; [8] 69% | [5]; [7] 19% | [6]; [7] 25%
active: [1]; [8] 91% | [1]; at 50.0 µM 96.9% | [2]; [8] 91% | [2]; at 50.0 µM 97.8% | [3]; [8] 83% | [3]; at 50.0 µM 96.5% | [4]; at 50.0 µM 97.6% | [5]; [8] 90% | [5]; at 50.0 µM 97.4% | [6]; [8] 92% | [6]; at 50.0 µM 97.5%

O=C(CNc1ccc([N+](=O)[O-])cc1)Nn1c(-c2ccccc2)nc2ccccc2c1=O
inactive: [1]; [7] 18% | [1]; [8] 23% | [2]; [7] 3% | [2]; [8] 26% | [3]; [7] 6% | [3]; [8] 25% | [4]; [7] 11% | [4]; [8] 19% | [4]; at 50.0 µM 38.8% | [5]; [7] 4% | [5]; [8] 54% | [6]; [7] 2% | [6]; [8] 28%
active: [1]; at 50.0 µM 82.1% | [2]; at 50.0 µM 70.5% | [3]; at 50.0 µM 72.7% | [5]; at 50.0 µM 91.8% | [6]; at 50.0 µM 85.4%

COc1ccc([N+](=O)[O-])cc1NC(=O)Nc1ccc(C(=O)OCC(C)C)cc1
active: [2]; at 50.0 µM 70.2% | [6]; at 50.0 µM 74.9%
inactive: [1]; [7] 11% | [1]; [8] 36% | [1]; at 50.0 µM 48.8% | [2]; [7] 3% | [2]; [8] 53% | [3]; [7] 3% | [3]; [8] 48% | [3]; at 50.0 µM 68.2% | [4]; [7] -10% | [4]; [8] 56% | [4]; at 50.0 µM 57% | [5]; [7] -5% | [5]; [8] 47% | [5]; at 50.0 µM 45.3% | [6]; [7] 13% | [6]; [8] 3%
